Screening results from PubChem BioAssay.
GluA2 TARP mod – modulators of GluA2-stargazin AMPA receptor complexes, primary screen, cell-based, membrane potential dye | Voltage-dependent calcium channel gamma-2 subunit (Mus musculus) + Glutamate receptor 2 … | HEK293 GluA2+stargazin, membrane potential dye (FDSS), glutamate EC50; hits were called plate by plate, in both directions | calls only at 30 µM | 40,000 compounds, 3.5% hits | AID 1259245, 2017;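 active means any of four per-well response measures lying three or more SD from its plate-wide compound average, in either direction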
Target sequence (O88602 whole entry, looked up): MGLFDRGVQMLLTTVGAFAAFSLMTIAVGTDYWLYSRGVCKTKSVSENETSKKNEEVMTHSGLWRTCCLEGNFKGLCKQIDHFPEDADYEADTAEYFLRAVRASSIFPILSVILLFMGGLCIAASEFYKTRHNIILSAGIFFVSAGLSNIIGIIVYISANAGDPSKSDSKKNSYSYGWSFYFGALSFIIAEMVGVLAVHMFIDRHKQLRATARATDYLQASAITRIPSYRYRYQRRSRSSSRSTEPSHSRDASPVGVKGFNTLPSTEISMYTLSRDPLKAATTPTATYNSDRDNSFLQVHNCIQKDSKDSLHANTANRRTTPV
Target sequence (P19491 whole entry, looked up): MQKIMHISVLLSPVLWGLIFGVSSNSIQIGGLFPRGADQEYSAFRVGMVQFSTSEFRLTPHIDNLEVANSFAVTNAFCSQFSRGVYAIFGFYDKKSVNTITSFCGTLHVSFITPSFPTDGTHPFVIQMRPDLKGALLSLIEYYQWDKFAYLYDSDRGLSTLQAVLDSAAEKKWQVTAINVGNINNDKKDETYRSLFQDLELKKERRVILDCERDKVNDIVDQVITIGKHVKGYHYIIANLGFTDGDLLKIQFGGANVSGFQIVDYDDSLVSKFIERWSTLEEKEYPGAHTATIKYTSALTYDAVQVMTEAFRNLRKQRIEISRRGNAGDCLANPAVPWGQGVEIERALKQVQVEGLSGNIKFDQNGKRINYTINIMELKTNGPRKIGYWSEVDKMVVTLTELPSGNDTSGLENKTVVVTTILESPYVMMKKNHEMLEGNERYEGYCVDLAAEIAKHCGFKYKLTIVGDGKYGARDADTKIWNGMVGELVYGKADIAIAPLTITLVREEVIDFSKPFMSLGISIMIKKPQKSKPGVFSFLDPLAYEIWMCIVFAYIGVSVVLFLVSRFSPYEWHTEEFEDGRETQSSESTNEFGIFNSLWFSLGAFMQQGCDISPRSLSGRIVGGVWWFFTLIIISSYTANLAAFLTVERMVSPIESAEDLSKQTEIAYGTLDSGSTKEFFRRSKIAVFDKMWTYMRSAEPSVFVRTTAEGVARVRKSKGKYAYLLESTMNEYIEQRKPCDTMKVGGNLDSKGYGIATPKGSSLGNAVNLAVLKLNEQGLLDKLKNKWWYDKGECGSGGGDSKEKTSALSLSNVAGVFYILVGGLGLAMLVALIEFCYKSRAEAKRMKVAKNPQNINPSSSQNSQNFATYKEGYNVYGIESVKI
GIRK2 activator – activators of NPY4-receptor-primed GIRK2 channels, summary, cell-based, HEK293, thallium flux; G protein-activated inward rectifier potassium channel 2 (Homo sapiens), P48051; HEK293 GIRK2/NPY4 cells, thallium flux fluorescence; activation (% efficacy), % for hits at 37.5 µM; 34,000 tested, under 10 active; AID 1259324, 2017;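 active means primary screen hit, no activity in plain HEK293 cells, and in GIRK2-only cells above 5% efficacy rising with concentration; inactive means the rest, including fluorescent compounds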;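 further: efficacy is normalized control-subtracted fluorescence 15 s after thallium addition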
Numbers without * were called inactive; i = inactive; / = no result shown; + = active, no number. Shown is part of a subset that was picked to be rich in hits.

SMILES	GluA2 TARP mod	GIRK2 activator
Cn1nnc2c(N3CCN(S(=O)(=O)c4cc(F)ccc4F)CC3)ncnc21	i	i
Cc1ccc(C(CNC(=O)C(=O)NC2CC2)N(C)C)cc1 (centres undefined)	+	i
O=C(Cn1c(=O)oc2ccccc21)Nc1cc(-c2ccco2)nn1CCO	i	i
CC1CN(C)CCN1CC1CCN(C(=O)CC2CCCCC2)CC1 (centres undefined)	i	i
CN(C)c1ccc(-c2oc3ccccc3c(=O)c2O)cc1	+	/
CC(C)NC(=O)c1nsc(C(=O)NC2CCCCC2)c1N	i	i
CC(C)N1CCC(CNC(=O)C(=O)NCc2ccc3c(c2)OCO3)CC1	i	i
COc1cccc(C(CNC(=O)C2(c3cccs3)CCCC2)N2CCOCC2)c1 (centres undefined)	+	i
CCOC(=O)c1csc(NC(=O)c2cc3ccccc3o2)n1	+	/
COc1cccc(/C=C2/SC(=S)N(c3ccc4c(c3)OCO4)C2=O)c1OC	+	/
COc1ccc(-c2c(C)nn3c(N4CCN(Cc5ccccc5)CC4)cc(C)nc23)cc1OC	+	i
O=C(CN1C(=O)CCC1=O)Nc1nnc(-c2ccc3c(c2)CCCC3)o1	i	/
Cc1ccc(C)c(Cn2c(=O)c3c(nc4oc(-c5ccc(F)cc5)cn43)n(C)c2=O)c1	i	/
O=C(Nc1nnc(-c2cccs2)o1)c1cc(Cl)ccc1Cl	i	/
COc1cc(C(C)=O)ccc1OCC(=O)N1CCN(c2ccc3nncn3n2)CC1	+	i
CC(=O)Nc1sc2c(c1-c1nc3ccccc3s1)CCN(Cc1ccccc1)C2	i	/
COc1ccccc1OCC(=O)NCC(C)(O)c1ccccc1 (centres undefined)	i	i
COc1ccc(OCC(O)Cn2c(C3CC(=O)N(c4ccc(Cl)cc4)C3)nc3ccccc32)cc1 (centres undefined)	i	i
CS(=O)(=O)Nc1cccc(NC(=O)COc2ccc3c(c2)C(=O)CC3)c1	i	i
CCn1c(=O)c2c(nc3n(CCCOC)c(C)c(C)n23)n(C)c1=O	i	i
CCOC(=O)c1ccccc1NC(=O)CN1CCCN(Cc2cc(C)ccc2C)S1(=O)=O	+	i
COc1ccc(CCNC(=O)CCn2c(=O)oc3ccc(Cl)cc32)cc1	i	i
O=C(NCCc1ccccc1)C(=O)NCCC(O)c1cccs1 (centres undefined)	i	i
COc1cccc(N2CC(C)Cn3c2nc2c3c(=O)n(CC(N)=O)c(=O)n2C)c1 (centres undefined)	i	/
COC(=O)c1sccc1S(=O)(=O)N(CC(=O)Nc1ccc(OC)cc1)c1ccc(Cl)cc1	+	i
SMILES	GluA2 TARP mod	GIRK2 activator
CCOC(=O)c1ccccc1NC(=O)CSc1c(C)cnc2c1c(=O)n(C)c(=O)n2C	i	i
CC(=O)c1ccc(C(=O)Nc2nnc(-c3cc(C)n(C)n3)o2)cc1	+	i
Cc1ccc2c(c1)CCCN2C(=O)C1CCCN(c2ccc(-n3cccn3)nn2)C1 (centres undefined)	i	i
Cc1ccc(S(=O)(=O)Nc2ccc3c(c2)N(S(=O)(=O)c2ccc(F)cc2)CCC3)cc1	i	/
O=C(CCCS(=O)(=O)c1ccccc1)Nc1ccccc1Oc1ccccc1	i	i
O=C(Nc1ccc(F)cc1)N1CCC2(CC1)NC(=O)N(Cc1ccc(Cl)cc1)C2=O	/	i
CCC(=O)Nc1nnc(-c2ccc3c(c2)CCCC3)o1	i	i
CC(C)Sc1cccc(C(=O)Nc2nnc(-c3cccs3)o2)c1	i	/
O=C(c1ccc(Cl)c(S(=O)(=O)N2CCOCC2)c1)N1CCc2ccccc21	+	/
Cn1nnc2c(SCC(=O)Nc3ccc(C(F)(F)F)cc3)ncnc21	i	i
COC(=O)c1ccc(C(=O)NCC(c2ccccc2Cl)N(C)C)cc1 (centres undefined)	i	i
COc1ccc(S(=O)(=O)N2CCN(c3ccc(Nc4cccnc4)nn3)CC2)cc1	+	i
Cn1c(=O)n(CC(=O)N2CCCC2)c(=O)c2c(N3CCN(C(=O)C4CC4)CC3)ccnc21	i	/
O=C1c2ccc(-n3c(=O)c4ccccc4c4ccccc4c3=O)cc2C(=O)N1c1ccccc1	i	/
CCCCN1CC(c2nc3ccccc3n2CCOc2cccc(C)c2)CC1=O (centres undefined)	+	/
Cc1ccnc(C(=O)Nc2ccncc2)n1	+	i
Cc1cc(N2CCCCC2)nc(N2CCN(C(=O)Cc3ccccc3)CC2)n1	+	i
Cc1cc(C(=O)Nc2sc3c(c2-c2nc4ccccc4s2)CCN(Cc2ccccc2)C3)on1	+	/
O=S(=O)(NCC(O)(c1ccccc1)C(F)(F)F)c1ccc(F)c(Cl)c1 (centres undefined)	i	i
Cc1nc(-n2cccc2)sc1C(=O)N1CCSCC1	i	i
COc1ccc(S(=O)(=O)Nc2ccc3c(c2)N(C(=O)C(C)(C)C)CC3)cc1F	i	i
COc1ccc(S(=O)(=O)N2CCOC23CCN(C(=O)c2cc(C)oc2C)CC3)cc1	i	i
CCOc1cccc2sc(N(CC3CCCO3)C(=O)c3ccn(C)n3)nc12 (centres undefined)	/	i
C=CCn1c(=O)c2c(nc3n2CCCN3c2ccc(OC)cc2OC)n(C)c1=O	i	/
COc1ccccc1-c1nnc(NC(=O)Cc2ccc(S(C)(=O)=O)cc2)o1	+	/
SMILES	GluA2 TARP mod	GIRK2 activator
COC(CNC(=O)C(=O)Nc1c2c(nn1-c1ccccc1)CS(=O)(=O)C2)OC	i	i
CCc1ccccc1NC(=O)C(=O)NCCc1ccc(Cl)cc1	i	i
Cc1ccccc1OCC(=O)NCCC(O)c1ccccc1 (centres undefined)	i	i
Cc1cccc(OCC(O)Cn2c(N3CCN(c4ccccc4)CC3)nc3c2c(=O)n(C)c(=O)n3C)c1 (centres undefined)	i	/
O=C(/C=C/c1ccccc1)NCC1CCN(C(=O)c2cc3ccccc3o2)CC1	+	i
Cc1c(NC(C)c2cc(Cl)ccc2O)c(=O)n(-c2ccccc2)n1C (centres undefined)	+	/
Cn1c(=O)c2c(nc3n2CC(c2ccc(F)cc2)=NN3CCN2CCOCC2)n(C)c1=O	+	i
O=C(NCCc1ccccc1)N1CCC(c2nnc(C3CC3)o2)CC1	i	/
COc1ccc(-c2nnc3ccc(OCCNC(=O)Nc4ccc(F)cc4)nn23)cc1	+	i
CCC(CC)C(=O)N1CCN(c2ncnc3c2nnn3-c2cccc(OC)c2)CC1	+	/
CSc1ccccc1NC(=O)C(=O)NCC1CCN(Cc2cc(C)oc2C)CC1	+	i
COc1cc(OC)c(NC(=O)Cn2nc3c(cc2=O)CCCC3)cc1Cl	+	i
COc1ccc(NC(=O)NCC(O)Cc2ccccc2)cc1OC (centres undefined)	i	i
CCOc1ccc(S(=O)(=O)Nc2cccnc2)c(OCC)c1	i	i
O=C(NCC(O)c1ccsc1)c1cccs1 (centres undefined)	i	i
Cc1ccc(S(=O)(=O)c2c(C)nn(C(C)(C)C)c2OC(=O)c2cccc(C)c2)cc1	i	/
Cc1ccc(C(=O)Nc2ccc(C(=O)NCCNC(=O)c3ccccc3C)cc2)cc1	+	/
CCOC(=O)Cn1c(C2CC(=O)N(CC)C2)nc2ccccc21 (centres undefined)	i	/
c1coc(CNc2nc(N3CCCCC3)nc3ccccc23)c1	+	/
